This passage reports Percent Effect results from ChEMBL document CHEMBL3988442, “University of Dundee, Small-Polar-MMV Screening Library” (2021).

Each structure is given as a SMILES string. For some of these results: Results with a measured potency or affinity are listed apart.

What all share (parameters): scale not given: direction of the effect not stated beside the values
For experiment [1], the target named is Protein translocase subunit SecA (Escherichia coli (strain K12)) (UniProt P10408). As to the kind of experiment: Assay to Identify E. coli SecA ATPase Inhibitors. It counts as functional. The settings on record: 30 µM.
For experiment [2], the target named is T1, Ubiquitin-activating enzyme e1, putative (Leishmania donovani (strain BPK282A1)) (UniProt E9BSI1).
T1 sequence (whole entry): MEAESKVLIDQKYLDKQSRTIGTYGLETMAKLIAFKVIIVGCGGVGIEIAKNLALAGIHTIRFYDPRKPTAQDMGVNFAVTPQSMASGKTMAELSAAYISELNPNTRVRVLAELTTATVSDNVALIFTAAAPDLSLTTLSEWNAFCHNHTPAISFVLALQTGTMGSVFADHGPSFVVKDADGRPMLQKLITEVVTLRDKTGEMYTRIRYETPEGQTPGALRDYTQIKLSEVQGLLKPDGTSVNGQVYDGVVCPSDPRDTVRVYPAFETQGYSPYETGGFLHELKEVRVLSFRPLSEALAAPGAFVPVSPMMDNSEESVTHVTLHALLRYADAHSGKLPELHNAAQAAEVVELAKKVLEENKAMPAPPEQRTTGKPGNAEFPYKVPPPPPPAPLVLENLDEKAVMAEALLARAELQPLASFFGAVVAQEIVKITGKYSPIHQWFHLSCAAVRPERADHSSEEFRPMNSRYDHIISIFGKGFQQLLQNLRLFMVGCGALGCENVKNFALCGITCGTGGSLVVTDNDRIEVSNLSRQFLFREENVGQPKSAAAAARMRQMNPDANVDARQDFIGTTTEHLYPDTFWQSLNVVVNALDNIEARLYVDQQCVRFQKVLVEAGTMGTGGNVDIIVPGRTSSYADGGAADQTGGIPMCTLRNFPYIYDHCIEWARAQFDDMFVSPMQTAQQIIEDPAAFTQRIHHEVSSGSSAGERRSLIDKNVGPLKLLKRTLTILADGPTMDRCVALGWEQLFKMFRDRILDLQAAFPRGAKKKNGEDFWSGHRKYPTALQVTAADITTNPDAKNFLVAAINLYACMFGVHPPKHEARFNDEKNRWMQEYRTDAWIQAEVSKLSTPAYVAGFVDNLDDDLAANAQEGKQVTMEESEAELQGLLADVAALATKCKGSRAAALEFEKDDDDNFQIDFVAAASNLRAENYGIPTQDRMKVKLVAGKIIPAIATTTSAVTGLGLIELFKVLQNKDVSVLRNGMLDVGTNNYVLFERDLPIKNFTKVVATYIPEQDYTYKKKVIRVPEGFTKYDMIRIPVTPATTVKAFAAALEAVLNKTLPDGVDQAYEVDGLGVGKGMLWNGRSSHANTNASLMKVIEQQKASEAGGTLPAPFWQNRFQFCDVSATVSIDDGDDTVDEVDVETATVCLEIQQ
Put plainly: Leishmania donovani Ubiquitin Activating Enzyme (LdE1). It counts as functional. To be noted: 30 µM.

In experiment [3] the target is AMP-activated protein kinase, AMPK (Homo sapiens) (UniProt P54646+O43741+P54619+Q9UGJ0+Q9Y478+Q13131+Q9UGI9). As to the kind of experiment: AMP-dependent Kinase enzyme assay. An in vitro enzyme assay that detects ADP turnover that is directly proportional to AMPK activity. This uses naive AMPK that is activated during the assay with MK-8722. To be noted: 30 µM. It is filed as functional.

Experiment [4] addresses Sialic acid-binding Ig-like lectin 9 (Homo sapiens) (UniProt Q9Y336). As to the kind of experiment: Hs-Siglec9 ALPHAscreen SOP 20170721. The settings on record: 10 µM.
The test system of a further experiment is Trypanosoma cruzi. As to the kind of experiment: Trypanosoma cruzi phosphomannomutase and mannose-1-phosphate guanylyltransferase assay. It counts as functional. The settings on record: 10 µM.
Experiment [5] addresses T2, Arginase-2, mitochondrial (Homo sapiens) (UniProt P78540).
T2 sequence (whole entry): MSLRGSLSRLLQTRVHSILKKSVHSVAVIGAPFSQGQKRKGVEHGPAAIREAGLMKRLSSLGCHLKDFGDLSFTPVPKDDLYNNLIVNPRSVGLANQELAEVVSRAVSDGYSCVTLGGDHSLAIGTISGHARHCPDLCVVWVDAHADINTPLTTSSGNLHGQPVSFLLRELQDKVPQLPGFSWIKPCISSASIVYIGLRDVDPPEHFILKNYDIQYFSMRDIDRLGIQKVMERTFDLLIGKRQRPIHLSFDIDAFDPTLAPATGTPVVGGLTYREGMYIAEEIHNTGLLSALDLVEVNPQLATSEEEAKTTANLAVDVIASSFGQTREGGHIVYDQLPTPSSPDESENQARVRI
As to the kind of experiment: in vitro enzyme assay to detect the production of urea directly proportional to the activity of Arginase II. Also: in the data most compounds retested in dose-response had high values. The settings on record: 33.3 µM. It is filed as functional.

In experiment [6] the target is T3, Proteasome subunit beta (Trypanosoma cruzi) (UniProt O96673).
T3 sequence (whole entry): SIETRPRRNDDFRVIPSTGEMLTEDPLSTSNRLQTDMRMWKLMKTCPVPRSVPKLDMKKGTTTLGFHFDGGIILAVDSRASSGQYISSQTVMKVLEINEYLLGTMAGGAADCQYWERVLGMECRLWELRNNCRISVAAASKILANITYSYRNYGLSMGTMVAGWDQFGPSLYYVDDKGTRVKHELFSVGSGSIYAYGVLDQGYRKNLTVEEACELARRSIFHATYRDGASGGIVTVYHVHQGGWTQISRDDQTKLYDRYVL
Put plainly: Trypanosoma cruzi proteasome chymotrypsin-like activity (TcProtChymo) assay. Also: in the data most compounds retested in dose-response had high values. It counts as functional. The settings on record: 9.37 µM.

The species named for the next experiment is Homo sapiens. Put plainly: To identify inhibition of the IFN signalling (Jak-Stat) pathway via expression of an eGFP reporter gene under the control of an IFN-stimulated response element (ISRE) containing MxA promoter. It is filed as functional. The settings on record: 30 µM. (In general: In a reporter assay the amount or activity of a reporter protein is the signal.)

Experiment [7] addresses T4, Tyrosyl-tRNA synthetase, putative (Trypanosoma cruzi (strain CL Brener)) (UniProt Q4DSP6).
T4 sequence (whole entry): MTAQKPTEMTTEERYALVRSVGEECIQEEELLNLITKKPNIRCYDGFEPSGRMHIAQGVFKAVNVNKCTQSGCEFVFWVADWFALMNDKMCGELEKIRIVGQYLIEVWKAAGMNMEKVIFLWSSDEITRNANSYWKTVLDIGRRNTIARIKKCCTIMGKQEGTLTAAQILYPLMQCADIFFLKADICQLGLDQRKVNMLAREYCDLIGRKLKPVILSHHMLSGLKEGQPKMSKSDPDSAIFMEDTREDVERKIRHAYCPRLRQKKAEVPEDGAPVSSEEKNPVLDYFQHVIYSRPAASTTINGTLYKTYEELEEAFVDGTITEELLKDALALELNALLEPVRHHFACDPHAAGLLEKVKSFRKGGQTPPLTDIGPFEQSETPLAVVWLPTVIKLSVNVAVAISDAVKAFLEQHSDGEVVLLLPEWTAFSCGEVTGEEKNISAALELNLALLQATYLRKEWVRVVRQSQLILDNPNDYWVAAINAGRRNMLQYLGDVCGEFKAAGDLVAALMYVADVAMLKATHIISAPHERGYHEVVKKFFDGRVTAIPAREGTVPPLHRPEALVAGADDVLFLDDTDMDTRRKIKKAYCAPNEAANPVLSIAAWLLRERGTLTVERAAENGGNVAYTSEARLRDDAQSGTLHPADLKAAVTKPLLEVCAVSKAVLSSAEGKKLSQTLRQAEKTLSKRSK
Put plainly: Trypanosoma cruzi tyrosyl tRNA synthetase (TcYRS) _High Tyrosine SOP. Also: in the data most compounds retested in dose-response had high values. It counts as functional. The settings on record: 30 µM.

Experiment [8] concerns the target T4, Tyrosyl-tRNA synthetase, putative (Trypanosoma cruzi (strain CL Brener)). As to the kind of experiment: Trypanosoma cruzi tyrosyl tRNA synthetase (TcYRS) SOP. It counts as functional. To be noted: 30 µM.
In experiment [9] the target is Chromo domain-containing protein 1 (Saccharomyces cerevisiae (strain ATCC 204508 / S288c) (Baker's yeast)) (UniProt P32657). As to the kind of experiment: ScCHD-1 Enzyme Inhibition Assay. Also: in the data most compounds retested in dose-response had high values. It is filed as functional. To be noted: 30 µM.
Chromo domain-containing protein 1 (Saccharomyces cerevisiae (strain ATCC 204508 / S288c) (Baker's yeast)), sequence (P32657 whole entry, the tested form may be a part): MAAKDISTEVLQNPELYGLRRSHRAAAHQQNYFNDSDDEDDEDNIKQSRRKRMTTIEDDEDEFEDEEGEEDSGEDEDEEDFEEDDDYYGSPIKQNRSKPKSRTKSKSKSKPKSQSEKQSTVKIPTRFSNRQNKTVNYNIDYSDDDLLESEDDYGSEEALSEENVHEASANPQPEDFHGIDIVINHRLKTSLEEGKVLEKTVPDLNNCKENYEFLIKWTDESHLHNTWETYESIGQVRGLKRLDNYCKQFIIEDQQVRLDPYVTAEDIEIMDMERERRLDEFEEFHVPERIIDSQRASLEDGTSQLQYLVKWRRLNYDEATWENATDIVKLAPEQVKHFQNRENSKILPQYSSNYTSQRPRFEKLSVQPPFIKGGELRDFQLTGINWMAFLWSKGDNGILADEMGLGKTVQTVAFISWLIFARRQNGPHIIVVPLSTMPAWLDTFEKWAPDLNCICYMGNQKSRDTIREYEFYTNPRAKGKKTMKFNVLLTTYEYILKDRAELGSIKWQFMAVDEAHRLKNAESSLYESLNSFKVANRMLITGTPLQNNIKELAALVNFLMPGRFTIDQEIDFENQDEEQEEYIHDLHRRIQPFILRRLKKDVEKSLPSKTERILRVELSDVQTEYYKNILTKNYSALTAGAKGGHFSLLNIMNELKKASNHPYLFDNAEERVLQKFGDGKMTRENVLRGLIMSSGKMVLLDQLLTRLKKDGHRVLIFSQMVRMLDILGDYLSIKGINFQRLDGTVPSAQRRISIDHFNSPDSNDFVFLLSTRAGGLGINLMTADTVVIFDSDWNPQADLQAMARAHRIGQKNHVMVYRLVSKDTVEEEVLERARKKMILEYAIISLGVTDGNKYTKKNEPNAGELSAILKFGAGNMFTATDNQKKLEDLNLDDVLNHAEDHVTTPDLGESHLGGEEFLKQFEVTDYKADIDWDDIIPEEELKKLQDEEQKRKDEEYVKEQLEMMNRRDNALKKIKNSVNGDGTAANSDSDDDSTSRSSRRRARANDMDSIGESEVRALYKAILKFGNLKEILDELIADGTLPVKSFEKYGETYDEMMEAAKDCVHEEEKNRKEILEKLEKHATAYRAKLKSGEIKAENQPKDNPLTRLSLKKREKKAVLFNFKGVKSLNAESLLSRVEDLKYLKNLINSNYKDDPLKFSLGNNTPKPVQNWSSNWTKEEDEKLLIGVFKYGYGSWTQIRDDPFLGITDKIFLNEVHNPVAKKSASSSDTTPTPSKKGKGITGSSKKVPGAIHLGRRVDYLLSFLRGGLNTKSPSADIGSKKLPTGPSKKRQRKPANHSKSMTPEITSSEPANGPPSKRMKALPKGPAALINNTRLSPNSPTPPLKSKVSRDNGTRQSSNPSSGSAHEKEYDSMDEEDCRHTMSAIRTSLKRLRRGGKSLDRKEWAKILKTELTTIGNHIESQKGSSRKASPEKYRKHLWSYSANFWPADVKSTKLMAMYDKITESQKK

Sialic acid-binding Ig-like lectin 9 (Homo sapiens), sequence (Q9Y336 whole entry): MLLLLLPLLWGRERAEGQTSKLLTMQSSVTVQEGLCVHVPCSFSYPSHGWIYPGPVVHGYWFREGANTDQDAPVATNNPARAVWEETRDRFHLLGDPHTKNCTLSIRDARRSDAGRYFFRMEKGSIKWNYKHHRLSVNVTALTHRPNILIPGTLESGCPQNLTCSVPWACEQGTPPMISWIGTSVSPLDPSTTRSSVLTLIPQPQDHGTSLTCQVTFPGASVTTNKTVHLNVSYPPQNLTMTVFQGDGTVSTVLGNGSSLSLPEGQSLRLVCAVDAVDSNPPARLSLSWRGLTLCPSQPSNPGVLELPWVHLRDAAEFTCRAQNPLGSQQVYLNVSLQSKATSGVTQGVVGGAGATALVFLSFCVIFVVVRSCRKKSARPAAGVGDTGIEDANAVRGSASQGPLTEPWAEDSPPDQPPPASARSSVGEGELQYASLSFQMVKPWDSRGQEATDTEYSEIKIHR
Protein translocase subunit SecA (Escherichia coli (strain K12)), sequence (P10408 whole entry): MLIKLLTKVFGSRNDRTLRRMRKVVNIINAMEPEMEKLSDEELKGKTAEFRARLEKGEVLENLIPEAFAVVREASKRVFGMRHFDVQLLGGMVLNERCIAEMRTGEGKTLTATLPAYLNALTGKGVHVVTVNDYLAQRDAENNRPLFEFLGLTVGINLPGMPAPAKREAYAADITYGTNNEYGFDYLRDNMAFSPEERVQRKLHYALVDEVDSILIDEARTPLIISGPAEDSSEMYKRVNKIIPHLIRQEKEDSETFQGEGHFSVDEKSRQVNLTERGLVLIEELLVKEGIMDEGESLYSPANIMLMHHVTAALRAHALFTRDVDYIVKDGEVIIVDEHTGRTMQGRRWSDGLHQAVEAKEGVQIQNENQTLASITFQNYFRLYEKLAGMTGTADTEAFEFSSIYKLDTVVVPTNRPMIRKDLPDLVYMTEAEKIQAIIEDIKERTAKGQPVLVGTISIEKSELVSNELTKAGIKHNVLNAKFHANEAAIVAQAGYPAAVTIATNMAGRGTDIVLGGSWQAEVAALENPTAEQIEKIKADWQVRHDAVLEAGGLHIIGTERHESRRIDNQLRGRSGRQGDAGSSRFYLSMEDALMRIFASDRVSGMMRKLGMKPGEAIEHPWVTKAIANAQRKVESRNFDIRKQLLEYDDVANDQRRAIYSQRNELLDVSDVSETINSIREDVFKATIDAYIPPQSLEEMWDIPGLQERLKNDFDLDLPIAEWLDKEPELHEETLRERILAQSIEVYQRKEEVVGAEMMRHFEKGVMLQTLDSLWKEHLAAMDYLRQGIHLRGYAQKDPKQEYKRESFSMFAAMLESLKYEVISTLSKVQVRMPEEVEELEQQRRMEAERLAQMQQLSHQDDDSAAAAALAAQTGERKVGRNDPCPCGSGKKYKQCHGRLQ

As for `NC(=O)C(CNC(=O)COCC(F)(F)F)Cc1ccc(F)cc1` (stereo unspecified), the Percent Effect in [1] is -3.66%; in experiment [2], 5.26%; in experiment [3], 9.48%; in experiment [4], -1.54%; in the experiment with Trypanosoma cruzi, 0.292%; in [5] it was -5.92%. In addition, the Percent Effect in experiment [6] is 13.1%; in the experiment listed under Homo sapiens, -19.6%; in [7], 2.13%; in experiment [8] it was 15.6%; in experiment [9], -4.87%.

For the compound `CNC(=O)CCCNCc1c(C(C)C)nn(C)c1N(C)C`, the Percent Effect in [1] is -1.38%; in experiment [2], 0%; in experiment [3] it was -11.4%; in experiment [4] it was -8.3%; in the experiment with Trypanosoma cruzi, -2.15%; in experiment [5] it was 2.52%. For the same compound, the Percent Effect in [6] was 0.761%; in the experiment listed under Homo sapiens, -13.6%; in experiment [7] it was -2.46%; in experiment [8], -1.24%; in [9], 5.41%.

On to `COCC(=O)NCc1cccc(Br)c1`, for which the Percent Effect was -0.913% in experiment [1]; 18.4% in experiment [2]; -5.98% in [3]; -7.74% in [4]; 4.89% in the experiment on Trypanosoma cruzi; 1.92% in [5]. Also, the Percent Effect is 11.4% in experiment [6]; 13.3% in the experiment filed under Homo sapiens; 4.41% in [7]; 19.5% in experiment [8]; -12.7% in experiment [9].

For the compound `CC(NC(=O)CNCCn1cccn1)c1ccc2c(c1)OCCO2` (stereo unspecified), the Percent Effect in experiment [1] was -2.65%; in [2] it was -7.79%; in [3], 0.13%; in experiment [4], 7.51%; in the experiment with Trypanosoma cruzi it was 5.62%; in [5], 1.07%. The Percent Effect was 7.6% in [6]; -0.448% in the experiment filed under Homo sapiens; 8.74% in experiment [7]; 9.76% in experiment [8]; -7.52% in [9].

Take `O=C(c1ccco1)N1CC[C@H]2[C@H]1CCN2CC1CCOCC1`: the Percent Effect is -5.53% in [1]; 0% in experiment [2]; 11.2% in experiment [3]; -3.38% in experiment [4]; -3.74% in the experiment on Trypanosoma cruzi; 1.17% in experiment [5]. For the same compound, the Percent Effect in experiment [6] is -2.56%; in the experiment listed under Homo sapiens it was 6.93%; in experiment [7], 6.38%; in experiment [8] it was 3.85%; in experiment [9], -1.01%.

`O=C(Nc1cccc(CNCc2csc(Br)c2)c1)C1CC1`: the Percent Effect is -8.41% in experiment [1]; 23.7% in experiment [2]; -5.54% in experiment [3]; -1.24% in [4]; 5.32% with Trypanosoma cruzi; 2.16% in [5]. Besides, the Percent Effect is 7.19% in experiment [6]; 37.8% in the experiment listed under Homo sapiens; 3.45% in experiment [7]; 25.9% in experiment [8]; -8.55% in [9].

Turning to `CCn1cc2c(n1)CN(Cc1ccncc1)CC2COCC1CC1` (stereo unspecified), the Percent Effect in [1] is -3.54%; in [2], 10.7%; in experiment [3], 12.3%; in experiment [4] it was 6.03%; in the experiment on Trypanosoma cruzi, -1.97%; in experiment [5], -0.699%. Further, the Percent Effect in experiment [6] is 10.7%; in the experiment listed under Homo sapiens it was 4.31%; in [7], 6.38%; in experiment [8] it was 11.5%; in experiment [9], -6.9%.

As to `O=C(c1cc[nH]n1)N1CCCC1C1CCN(Cc2ccccc2)CC1` (stereo unspecified), the Percent Effect in [1] is -0.52%; in [2], -7.89%; in [3], 10.9%; in experiment [4], 1.13%; in the experiment on Trypanosoma cruzi it was -7.11%; in experiment [5], 1.18%. Further, the Percent Effect was 16.6% in experiment [6]; -0.106% in the experiment listed under Homo sapiens; 4.25% in experiment [7]; 7.79% in experiment [8]; -1.17% in [9].

As for `COCc1ccc(CNC(=O)C2=NN(c3ccccc3)C(=O)CN2)cc1`, the Percent Effect is -0.976% in [1]; 5.41% in experiment [2]; 6.06% in experiment [3]; -1.63% in [4]; -9.09% in the experiment with Trypanosoma cruzi; 1.24% in experiment [5]. Moreover, the Percent Effect in experiment [6] is 14%; in the experiment listed under Homo sapiens it was 53.6%; in experiment [7], 3.23%; in experiment [8], 13.6%; in experiment [9], -4.43%.

Turning to `CN1CC(=O)N(c2cnn(C)c2)CC12CCN(Cc1ccccc1)C2` (stereo unspecified), the Percent Effect in [1] is -4.4%; in experiment [2], 5.48%; in experiment [3], -2.44%; in experiment [4], 7.88%; with Trypanosoma cruzi, 10.3%; in experiment [5] it was -4.39%. Further, the Percent Effect in [6] was 4.02%; in the experiment filed under Homo sapiens, -7.57%; in experiment [7] it was 5.21%; in experiment [8], 8.64%; in experiment [9] it was -4.55%.

As to `Cc1ccc(-n2nnc(C(=O)Nc3cc(C)nn3C)c2C2CC2)cc1`, the Percent Effect in experiment [1] is -8.29%; in experiment [2], 5.41%; in experiment [3], 1.63%; in [4], -1.73%; with Trypanosoma cruzi, -3.99%; in experiment [5], 1.66%. The Percent Effect was 8.98% in experiment [6]; 33.1% in the experiment filed under Homo sapiens; 3.96% in [7]; 1.22% in experiment [8]; 1% in [9].
